Compound activity as filed in PubChem.
PME-1 inh: PME-1 (human) inhibition | recombinant PME-1, FP-Rh probe fluorescence polarization | inhibition, % at 5.9 µM | 320,000 compounds, 0.53% hits;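 active means inhibition above the campaign mean of all compounds plus 3 SD, cut at about 26% in these data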;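 further: competitive labeling of PME-1 active site by serine hydrolase directed probe; inhibitors block probe labeling so polarization falls and inhibition rises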
PRMT1 FP inh: blocks human protein arginine methyltransferase 1; 370,000 compounds, 1.3% hits; recombinant PRMT1, activity-based probe fluorescence polarization; inhibition, % at 2.79 µM; Q99873; AID 652257;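 active means inhibition above about 21% made by adding two undisclosed values, limit read from the data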
Target sequence (Q99873 whole entry, looked up): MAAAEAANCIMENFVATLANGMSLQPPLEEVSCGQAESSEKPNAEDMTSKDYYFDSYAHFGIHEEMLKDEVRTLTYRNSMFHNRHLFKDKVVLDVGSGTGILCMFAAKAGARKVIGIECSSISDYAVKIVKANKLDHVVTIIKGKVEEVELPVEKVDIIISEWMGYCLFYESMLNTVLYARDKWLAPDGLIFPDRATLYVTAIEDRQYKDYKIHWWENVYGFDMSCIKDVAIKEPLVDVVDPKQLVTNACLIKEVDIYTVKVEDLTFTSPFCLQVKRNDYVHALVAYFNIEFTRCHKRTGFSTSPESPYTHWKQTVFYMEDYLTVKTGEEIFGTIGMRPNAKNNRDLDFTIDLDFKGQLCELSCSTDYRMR
Fam108B counter: blocks mouse Fam108B hydrolase in RBBP9 counter-screen | recombinant Fam108B, FP-Rh probe fluorescence polarization | inhibition, % at 9.51 µM | 300,000 compounds, 0.33% hits | AID 1947;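 active means inhibition above the screen mean inhibition plus 3 SD, computed separately per campaign, cut at about 18% in these data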;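 further: inhibitors lower polarization as less probe binds the enzyme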
PAD4 inh: blocks human protein arginine deiminase 4 | 330,000 compounds, 0.41% hits | inhibition, % at 6.36 µM | recombinant PAD4, RCA probe fluorescence polarization;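 active means percent inhibition above a cutoff equal to the mean of all tested compounds plus 3 SD, cut at about 15% in these data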
SIAE inh: human SIAE inhibition, primary screen. Q9HAT2. SIAE FP-Rh probe binding, fluorescence polarization. inhibition, % at 9.66 µM. 370,000 compounds, 0.69% hits. AID 1053197;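 active means inhibition above a cutoff: mean of compounds within the control limits plus 3 SD of those, cut at about 17% in these data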
TCR-CD3 inh: human TCR-CD3 binding inhibition; TAMRA-labeled TCR probe fluorescence, biochemical; inhibition, % at 9.4 µM; 360,000 compounds, 0.37% hits; AID 651800; in the data active means inhibition above about 19%;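 further: recombinant mutant TCR 2C K166C tagged with TAMRA read by polarization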
Fam108b inh conf: Fam108b (mouse) hydrolase inhibition, confirmation assay | shares compounds with Fam108B counter | recombinant Fam108b, FP-Rh probe fluorescence polarization | inhibition, % at 9.51 µM | 930 compounds, 44% hits | AID 1978;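 active means inhibition above a limit from the primary screen, the mean over all compounds plus 3 SD, cut at about 19% in these data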;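 further: inhibitors free the probe so polarization falls as inhibition rises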
Fam108b ABPP HTS: mouse ABHD17B inhibition | shares compounds with Fam108B counter | recombinant Fam108b, gel-based ABPP, fluorophosphonate probe | inhibition, % at 20 µM | 260 compounds, 44% hits | AID 588649; in the data active means inhibition above about 40%
Hits are given with their value. In the library only some 2.6% were active in any assay of this set; here they are far more common.

O=C(CSc1nnc(-c2ccncc2)n1-c1ccc(Br)cc1)c1ccccc1 was read as PRMT1 FP inh inactive and SIAE inh inactive.
Screening CC(C)(C)c1ccc(-c2nnc(SCC(=O)Nc3ccc4c(c3)OCCO4)n2-c2ccc(Cl)cc2)cc1 returned PRMT1 FP inh inactive and SIAE inh inactive.
`Oc1ccc(NC(=S)N=Nc2c(O)[nH]c3ccc(Br)cc23)cc1` gave PRMT1 FP inh inactive, SIAE inh inactive and TCR-CD3 inh inactive.
Screening N#C/C(=C\c1coc2ccc(O)cc2c1=O)C(=O)Nc1nc2ccccc2s1 returned PME-1 inh inactive, PRMT1 FP inh inactive, Fam108B counter 44, PAD4 inh inactive, SIAE inh inactive, TCR-CD3 inh inactive and Fam108b inh conf inactive.
For COc1ccc(N=Nc2ccc(O)c3ncccc23)cc1 the results were PME-1 inh inactive, PRMT1 FP inh inactive, Fam108B counter inactive, PAD4 inh inactive, SIAE inh inactive and TCR-CD3 inh inactive.
`N#C/C(=C\c1coc2ccccc2c1=O)C(N)=S` gave PME-1 inh inactive, PRMT1 FP inh inactive, Fam108B counter inactive, PAD4 inh inactive, SIAE inh inactive and TCR-CD3 inh inactive.
`Cc1c2ccccc2nc2c(F)c(NCCO)c(F)c(F)c12` gave PME-1 inh inactive, PRMT1 FP inh 27, Fam108B counter 19, PAD4 inh inactive, SIAE inh inactive, TCR-CD3 inh inactive and Fam108b inh conf inactive.
For COc1ccc(-n2c(SCC(=O)Nc3cc(C)c(NC(=O)c4ccccc4)cc3OC)nnc2-c2cccnc2)cc1 the results were PRMT1 FP inh inactive and SIAE inh inactive.
Screening Cc1ccc(OCCn2c(CCNC(=O)C3CCCCCC3)nc3ccccc32)cc1 returned PRMT1 FP inh inactive and SIAE inh inactive.
COc1ccc(NN=C(C=NO)C(=O)c2ccc(OC)cc2)cc1 was read as Fam108b ABPP HTS inactive.
CN(C)S(=O)(=O)c1cccc(NC(=S)N/N=C/c2cc(Br)ccc2O)c1 was read as PME-1 inh 38, PRMT1 FP inh inactive, Fam108B counter 29, PAD4 inh inactive, SIAE inh inactive, TCR-CD3 inh inactive and Fam108b inh conf inactive.
`Nc1cc(C(=O)O)c(N)c2c1C(=O)c1ccccc1C2=O` gave PME-1 inh 86, Fam108B counter 73, PAD4 inh inactive, Fam108b inh conf 84 and Fam108b ABPP HTS 40.
Screening O=S(=O)(O)c1cccc2c(N=Nc3ccc(O)c4ncccc34)cccc12 returned PME-1 inh inactive, Fam108B counter 50, PAD4 inh inactive, Fam108b inh conf 45 and Fam108b ABPP HTS inactive.
`Cn1c(C(C#N)C2=C(Cl)C(=O)N(c3ccccc3)C2=O)nc2ccccc21` (stereo not given) gave PME-1 inh inactive, Fam108B counter 25, PAD4 inh inactive and Fam108b inh conf inactive.
`COC(=O)[C@H]1C[C@]2(C(C=C(C)C)S(=O)(=O)c3ccccc3)c3ccccc3N[C@H]2N1` (stereo not given in full) gave PRMT1 FP inh inactive and SIAE inh inactive.
For O=[N+]([O-])c1ccc(NN=Cc2ccccc2O)cc1 the results were Fam108b ABPP HTS 90.
Oc1oc(-c2ccccc2Br)nc1C=Nc1ccccn1 was read as Fam108b ABPP HTS 90.
Screening C[C@@H]1CCN(C2CC2)S(=O)(=O)c2c(cccc2N2CC[C@@H](O)C2)O1 returned PRMT1 FP inh inactive and SIAE inh inactive.
`O=[N+]([O-])c1ccc(NN=Cc2cccc(O)c2O)cc1` gave Fam108b ABPP HTS 40.
Screening c1csc(-c2ccn[nH]2)c1 returned PME-1 inh inactive, PRMT1 FP inh inactive, Fam108B counter inactive, PAD4 inh inactive, SIAE inh inactive and TCR-CD3 inh inactive.
For Oc1cccc(NC(=S)N=Nc2c(O)[nH]c3ccc(Br)cc23)c1 the results were PME-1 inh 33, PRMT1 FP inh inactive, Fam108B counter 24, PAD4 inh inactive, SIAE inh inactive, TCR-CD3 inh inactive and Fam108b inh conf inactive.
Screening CCOC(=O)N1CCN(C(=O)C[C@H]2C[C@@]3(C(=O)OC)C(=C[C@H](C4CCCC4)O[C@@H]3C)N(Cc3ccco3)C2=O)CC1 returned PRMT1 FP inh inactive and SIAE inh inactive.
